According to PubChem BioAssay:
Calls of active or inactive are those of the source.

assay: growth modulation of vineyard yeast isolate – strain RM11-1a, OD600, basal, 24 h, primary screen (AID 1177);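 further: cultures grown under basal conditions with no added stressor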; details: S. cerevisiae RM11-1a growth, OD600, 24 h; higher = more signal, called active from +8 up or from −8 down
Further: test concentration not given here.

z-score, inactive:
CCOC(=O)C[C@H]1[C@H](OC(=O)c2ccc(-c3ccccc3)cc2)[C@@H](NC(=O)C2CCCCC2)c2cc(OCCCO)ccc2N1C(=O)c1ccccc1 0.925
O=C1O[C@@H](c2ccccc2)[C@@H](c2ccccc2)N2[C@@H](c3ccccc3OCCO)[C@]3(C(=O)Nc4ccccc43)[C@@H](C(=O)NC[C@H](O)c3ccccc3)[C@H]12 3.08
C=CC1c2cc(O)c(OC)cc2CCN1Cc1sc2ccccc2c1Cl (stereo not given) -3.6
CC(C)CN1C(=O)[C@@]2(c3ccc([N+](=O)[O-])cc3)CC(=O)N(CC34CC5CC(CC(C5)C3)C4)[C@@H]2c2ccc(CO)cc21 -0.855
COCCOC(=O)N1C(=O)[C@@]2(c3cc(C#Cc4ccc(OC)cc4)ccc31)[C@H](C(=O)N1CCN(c3ncccn3)CC1)[C@H]1C(=O)O[C@H](c3ccccc3)[C@H](c3ccccc3)N1[C@@H]2c1ccccc1OCCO 4.28
CCOC(=O)C[C@H]1[C@H](OC(=O)Cc2ccc3c(c2)OCO3)[C@@H](NC(=O)Cc2ccc(OC)cc2)c2cc(OCCCO)ccc2N1C(=O)c1ccccc1 0.42
[N-]=[N+]=Nc1ccccc1C[C@]1(C(=O)NCc2ccccc2)N=C(c2ccc(OCCCO)cc2)O[C@H]1c1ccccc1 3.08
COC(=O)Cn1c(C(=O)N2CCCC2)cc2c1C[C@H]1CN(C(=O)c3ccccc3)[C@@](Cc3ccc(F)cc3)(C(=O)OC)[C@@H]21 -1.54
COc1ccc(NN2C(C(O)c3ccco3)C=CC3C(=O)N(C4CCCCC4)C(=O)C32)cc1 (stereo not given) -0.0552
CCCCN1CC=CC23O[C@@H]4C=CCOC(=O)[C@@H]4[C@H]2C(=O)N(C(C)CO)[C@@H]3C1=O (stereo not given in full) -0.938
COc1ccc(NC(=O)O[C@H]2[C@H](OC(=O)Nc3ccc4c(c3)OCO4)[C@@H](OC(=O)Nc3ccc4c(c3)OCO4)[C@@H](OC)O[C@@H]2CO)cc1 1.56
C=CCN1C(=O)[C@]2(CC=C)N=C(c3ccc(OCCCO)cc3)O[C@@H]2c2ccccc21 0.506
CC1CC/C=C\[C@H]2OC34C=CCN(C(C)C)C(=O)[C@H]3N(CCCCCO)C(=O)[C@@H]4C2C(=O)O1 (stereo not given in full) -0.171
COC(=O)[C@@]1(Cc2ccccc2)[C@H]2c3cc(C(=O)N4CCCC4)n(Cc4ccsc4Br)c3C[C@H]2CN1C(=O)c1ccccc1 1.15
NCCCCCNC(=O)[C@@H]1C[C@@H]2C(=O)N[C@@H](CCCCN)C(=O)N2[C@@H]1c1cccc(OCCO)c1 -0.0041
CCOC(=O)C1=CC[C@@H](c2ccc([N+](=O)[O-])cc2)N(S(=O)(=O)c2ccc(C)cc2)[C@H]1c1ccccc1 0.901
CC(C)c1ccc(NN2C(C(O)c3ccco3)C=CC3C(=O)N(c4ccccc4)C(=O)C32)cc1 (stereo not given) 0.921
COC1(C)CN(Cc2ccccc2Br)[C@H](/C=C/c2ccccc2)[C@H](Cc2ccccc2)O1 (stereo not given in full) 0.44
CC=CC(O)C1C=CC2C(=O)N(C)C(=O)C2N1N1CCCCC1 (stereo not given) -0.714
CCOC(=O)C1=CC[C@@H](c2cc(Cl)ccc2Cl)N(S(=O)(=O)c2ccc(C)cc2)[C@H]1c1ccc(OC)cc1 2.28
C=C(CCCC)C(=O)CC[C@@H](OC(=O)c1ccccc1-c1ccccc1C(=O)O)c1cccc(OCCO)c1 0.134
CC(C)(C)OC(=O)CC[C@@]1(C(=O)O)N=C(c2ccc(OCCCO)cc2)O[C@@H]1c1ccccc1CN=[N+]=[N-] 0.323
O=C1C[C@]2(c3ccc([N+](=O)[O-])cc3)C(=O)N(Cc3ccccc3)c3cc(CO)ccc3[C@H]2N1CC12CC3CC(CC(C3)C1)C2 -0.268
O=C(CS)NCCCCCCNC(=O)[C@@H]1C[C@@H]2C(=O)N3CCC[C@H]3C(=O)N2[C@@H]1c1cccc(OCCO)c1 -1.5
CN(C)CCCCNC(=O)[C@H]1C[C@H]2C(=O)N[C@@H](CCCCN(C)C)C(=O)N2[C@H]1c1cccc(OCCO)c1 0.807

assay: growth of efflux-deficient E. coli DRC39 – strain DRC39, OD650, 24 h, E. coli filamentation inducers, primary screen (AID 1178);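 further: growth measured as culture turbidity by optical density at 650 nm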; details: E. coli DRC39 acrAB, higher = more signal, called active from +8 up or from −8 down

z-score, inactive:
COCC(=C=CC[C@H](O)c1ccc(OCCO)cc1)C[C@H](O)COCc1ccccc1 0.979
O=C1NC(=O)C2C1C=CC(C(O)c1cc(C(F)(F)F)cc(C(F)(F)F)c1)N2Nc1ccc(Cl)cc1Cl (stereo not given) -1.14
COC(=O)[C@H](Cc1ccccc1)N1CC(/C=C/C2CC2)=C[C@@H]1[C@@H](O)Cc1ccccc1 0.461
NC(=O)NCC#Cc1ccc2c(c1)[C@]1(C(=O)N2)[C@H](C(=O)Nc2nc3ccccc3s2)[C@H]2C(=O)O[C@H](c3ccccc3)[C@H](c3ccccc3)N2[C@@H]1c1ccc(O)cc1 0.296
O=C1O[C@@H](c2ccccc2)[C@@H](c2ccccc2)N2[C@@H](c3ccc(O)cc3)[C@]3(C(=O)Nc4ccc(C#CC5=CCCCC5)cc43)[C@@H](C(=O)N3CCN(c4ncccn4)CC3)[C@H]12 -0.289
CC(=O)NCCCC[C@@H]1NC(=O)[C@@H]2C[C@H](C(=O)O)[C@H](c3ccc(O)cc3)N2C1=O 0.0763
COc1cc(CO)cc(I)c1O[C@H]1C=C(C(=O)NCCO)C[C@@H](NCc2ccccc2F)[C@@H]1O 0.491
O=C1NCC(=O)N2[C@@H]1C[C@@H](C(=O)O)[C@H]2c1ccc(O)cc1 -0.42
COC(=O)[C@@]1(Cc2ccc(F)cc2)[C@H]2c3cc(C(=O)N4CCCC4)n(CCF)c3C[C@H]2CN1C(=O)c1ccccc1 -0.239
C[C@]1(C(=O)O)c2ccccc2C(=O)N(Cc2ccccc2)[C@H]1c1ccc(CO)cc1 -0.0256
CCOC(=O)C[C@H]1[C@H](OC(=O)c2ccc(-c3ccccc3)cc2)[C@@H](NC(=O)C2CCCCC2)c2cc(OCCCO)ccc2N1C(=O)c1ccccc1 -0.406
O=C1O[C@@H](c2ccccc2)[C@@H](c2ccccc2)N2[C@@H](c3ccccc3OCCO)[C@]3(C(=O)Nc4ccccc43)[C@@H](C(=O)NC[C@H](O)c3ccccc3)[C@H]12 -0.0586
C=CC1c2cc(O)c(OC)cc2CCN1Cc1sc2ccccc2c1Cl (stereo not given) 0.243
CC(C)CN1C(=O)[C@@]2(c3ccc([N+](=O)[O-])cc3)CC(=O)N(CC34CC5CC(CC(C5)C3)C4)[C@@H]2c2ccc(CO)cc21 0.197
COCCOC(=O)N1C(=O)[C@@]2(c3cc(C#Cc4ccc(OC)cc4)ccc31)[C@H](C(=O)N1CCN(c3ncccn3)CC1)[C@H]1C(=O)O[C@H](c3ccccc3)[C@H](c3ccccc3)N1[C@@H]2c1ccccc1OCCO -0.269
CCOC(=O)C[C@H]1[C@H](OC(=O)Cc2ccc3c(c2)OCO3)[C@@H](NC(=O)Cc2ccc(OC)cc2)c2cc(OCCCO)ccc2N1C(=O)c1ccccc1 -0.296
[N-]=[N+]=Nc1ccccc1C[C@]1(C(=O)NCc2ccccc2)N=C(c2ccc(OCCCO)cc2)O[C@H]1c1ccccc1 0.515
COC(=O)Cn1c(C(=O)N2CCCC2)cc2c1C[C@H]1CN(C(=O)c3ccccc3)[C@@](Cc3ccc(F)cc3)(C(=O)OC)[C@@H]21 -0.132
COc1ccc(NN2C(C(O)c3ccco3)C=CC3C(=O)N(C4CCCCC4)C(=O)C32)cc1 (stereo not given) -0.624
CCCCN1CC=CC23O[C@@H]4C=CCOC(=O)[C@@H]4[C@H]2C(=O)N(C(C)CO)[C@@H]3C1=O (stereo not given in full) -0.338
COc1ccc(NC(=O)O[C@H]2[C@H](OC(=O)Nc3ccc4c(c3)OCO4)[C@@H](OC(=O)Nc3ccc4c(c3)OCO4)[C@@H](OC)O[C@@H]2CO)cc1 1.13
C=CCN1C(=O)[C@]2(CC=C)N=C(c3ccc(OCCCO)cc3)O[C@@H]2c2ccccc21 0.578
CC1CC/C=C\[C@H]2OC34C=CCN(C(C)C)C(=O)[C@H]3N(CCCCCO)C(=O)[C@@H]4C2C(=O)O1 (stereo not given in full) 1.01
COC(=O)[C@@]1(Cc2ccccc2)[C@H]2c3cc(C(=O)N4CCCC4)n(Cc4ccsc4Br)c3C[C@H]2CN1C(=O)c1ccccc1 -0.28
NCCCCCNC(=O)[C@@H]1C[C@@H]2C(=O)N[C@@H](CCCCN)C(=O)N2[C@@H]1c1cccc(OCCO)c1 0.928
CCOC(=O)C1=CC[C@@H](c2ccc([N+](=O)[O-])cc2)N(S(=O)(=O)c2ccc(C)cc2)[C@H]1c1ccccc1 -0.72
CC(C)c1ccc(NN2C(C(O)c3ccco3)C=CC3C(=O)N(c4ccccc4)C(=O)C32)cc1 (stereo not given) -0.609
COC1(C)CN(Cc2ccccc2Br)[C@H](/C=C/c2ccccc2)[C@H](Cc2ccccc2)O1 (stereo not given in full) 0.531
CC=CC(O)C1C=CC2C(=O)N(C)C(=O)C2N1N1CCCCC1 (stereo not given) -1.07
CCOC(=O)C1=CC[C@@H](c2cc(Cl)ccc2Cl)N(S(=O)(=O)c2ccc(C)cc2)[C@H]1c1ccc(OC)cc1 -0.61
C=C(CCCC)C(=O)CC[C@@H](OC(=O)c1ccccc1-c1ccccc1C(=O)O)c1cccc(OCCO)c1 -0.285
CC(C)(C)OC(=O)CC[C@@]1(C(=O)O)N=C(c2ccc(OCCCO)cc2)O[C@@H]1c1ccccc1CN=[N+]=[N-] 1.35
O=C1C[C@]2(c3ccc([N+](=O)[O-])cc3)C(=O)N(Cc3ccccc3)c3cc(CO)ccc3[C@H]2N1CC12CC3CC(CC(C3)C1)C2 -0.22
O=C(CS)NCCCCCCNC(=O)[C@@H]1C[C@@H]2C(=O)N3CCC[C@H]3C(=O)N2[C@@H]1c1cccc(OCCO)c1 0.743
CN(C)CCCCNC(=O)[C@H]1C[C@H]2C(=O)N[C@@H](CCCCN(C)C)C(=O)N2[C@H]1c1cccc(OCCO)c1 0.0233
